Measured values published in PubChem BioAssay (Tox21).
Calls of active or inactive are those of the source. A call without a number means that no potency is given here. Calls follow the shape of the dose curve; as a rule, active = well fitted activation curve with a large enough effect in the signal ratio in the repeat runs (not every such curve was filed as active); inconclusive = weak or mixed curves, or effect the other way; inactive = no such curve, though single readings can be large or run the other way; the % refers to the signal ratio.

molecular target: Glucocorticoid receptor (Homo sapiens) (UniProt P04150); assay: qHTS assay to identify small molecule agonists of the glucocorticoid receptor (GR) signaling pathway (AID 720691); conditions: GR-bla HeLa, beta-lactamase reporter ratio, 18 h; activation: at 62.4 µM (top of the series)
Sequence (P04150 whole entry, looked up): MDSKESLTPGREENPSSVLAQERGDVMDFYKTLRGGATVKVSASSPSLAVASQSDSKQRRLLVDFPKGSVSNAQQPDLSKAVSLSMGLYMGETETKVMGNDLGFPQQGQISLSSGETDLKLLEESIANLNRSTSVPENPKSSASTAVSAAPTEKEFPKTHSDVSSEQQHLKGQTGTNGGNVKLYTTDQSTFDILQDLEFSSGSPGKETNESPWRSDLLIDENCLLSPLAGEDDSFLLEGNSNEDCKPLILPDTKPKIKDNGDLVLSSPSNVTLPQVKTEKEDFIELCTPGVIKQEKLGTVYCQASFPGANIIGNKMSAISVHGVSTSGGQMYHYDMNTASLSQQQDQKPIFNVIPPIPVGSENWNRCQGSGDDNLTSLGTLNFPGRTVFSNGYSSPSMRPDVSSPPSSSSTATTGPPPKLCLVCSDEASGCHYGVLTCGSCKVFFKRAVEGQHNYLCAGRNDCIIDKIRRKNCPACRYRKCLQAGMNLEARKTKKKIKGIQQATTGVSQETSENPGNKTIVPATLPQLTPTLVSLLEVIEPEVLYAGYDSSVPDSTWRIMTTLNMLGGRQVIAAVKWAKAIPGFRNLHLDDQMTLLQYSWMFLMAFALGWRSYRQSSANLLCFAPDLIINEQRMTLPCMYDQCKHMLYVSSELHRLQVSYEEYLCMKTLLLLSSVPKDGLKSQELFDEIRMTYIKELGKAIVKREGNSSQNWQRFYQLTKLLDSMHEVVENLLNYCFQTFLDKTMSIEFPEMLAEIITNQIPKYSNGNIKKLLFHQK
From the text: U.S. Tox21 Program National Center for Advancing Translational Sciences [NCATS] NIH Chemical Genomics Center [NCGC] U.S. Environmental Protection Agency [EPA] National Institutes of Environmental Health Sciences [NIEHS] National Toxicology Program [NTP] U.S. Food and Drug Administration [FDA] Tox21 Assay Overview: The Glucocorticoid receptor (GR) is one of the members of the nuclear receptor family of ligand-dependent transcription factors. GR plays a critical role in carbohydrate, protein and lipid metabolisms and programmed cell death. CellSensor GR-bla HeLa cell line (Invitrogen) contains a beta-lactamase reporter gene under the control of the glucocorticoid response element stably integrated into HeLa cells, a cervical cancer cell line that expresses glucocorticoid receptor. The activation of the reporter gene under culture conditions can be detected by fluorescence intensity. This cell line has been used to screen the Tox21 10K compound library and to identify the compounds that activate the GR signaling.
Tox21 Assay Protocol Summary: The GR-bla HeLa cells were dispensed at 1500 cells/6 ul/well in 1536-well black wall/clear bottom plates using a Multidrop Combi (ThermoFisher Scientific, Waltham, MA) dispenser. After the assay plates were incubated at a 37 C/5% CO2 incubator for 4 hours, 23 nL of compounds dissolved in DMSO, positive controls or DMSO only was transferred to the assay plate by a pintool station (Kalypsys, San Diego, CA). The plates were incubated at 37 C for 18 hours. After 1 uL of LiveBLAzerTM B/G FRET substrate was added using a Flying Reagent Dispenser (Aurora Discovery, San Diego, CA), the plates were incubated at room temperature for 2 hours, and fluorescence intensity was measured by an Envision plate reader (PerkinElmer, Shelton, CT).
Potency is read from the fitted curve at half-maximal effect.

SMILES | Potency
C=CC1=C(C)C2=CC3=NC(=C(CC(=O)[O-])C4=NC(=C(C)C4=C([O-])[O-])C=c4[n-]c(c(C)c4CC)=CC1=N2)C(CCC(=O)[O-])C3C.[Cu+2].[Na+].[Na+].[Na+] (stereo not given) | inactive
CC#CCC(C)[C@H](O)/C=C/[C@@H]1[C@H]2c3cccc(CCCC(=O)O)c3O[C@H]2C[C@H]1O (stereo not given in full) | inactive
NCc1ccccc1CC(=O)N[C@@H]1C(=O)N2C(C(=O)O)=C(CSc3nnnn3CC(=O)O)CS[C@H]12 | inactive
O=C(/C=C/c1cccc(F)c1)NC1CC1 | inactive
NS(=O)(=O)c1cc2c(cc1Cl)NC(Cc1ccccc1)NS2(=O)=O (stereo not given) | inactive
C=C[C@]1(C)C[C@@H](OC(=O)CSC(C)(C)CNC(=O)[C@H](N)C(C)C)[C@]2(C)[C@H](C)CC[C@]3(CCC(=O)[C@H]32)[C@@H](C)[C@@H]1O | inactive
CO/N=C(\C(=O)N[C@@H]1C(=O)N2C(C(=O)O)=CCS[C@H]12)c1csc(N)n1 | inactive
CCN(CC)CCOC(=O)c1ccc(N)cc1Cl | inactive
Nc1ncnc2c1ncn2CCOCP(=O)(O)O | inactive
C#C[C@]1(O)CC[C@H]2[C@@H]3CCC4=C(CCC(=O)C4)[C@H]3CC[C@@]21C | inactive
CC[C@H](C)[C@@H]1NC(=O)[C@H](Cc2ccc(O)cc2)NC(=O)[C@@H](N)CSSC[C@@H](C(=O)N2CCC[C@H]2C(=O)N[C@@H](CC(C)C)C(=O)NCC(N)=O)NC(=O)[C@H](CC(N)=O)NC(=O)[C@H](CCC(N)=O)NC1=O | inactive
C[C@H](O)[C@H](O)[C@H]1CNc2nc(N)[nH]c(=O)c2N1 | inactive
OC(CN1CCCCC1)c1cc(-c2ccccc2)on1 (stereo not given) | inactive
CC1(C)C(\C=C/C=C\C=C/C=C2/N(CCCCS(=O)(=O)O)c3ccc4ccccc4c3C2(C)C)=[N+](CCCCS(=O)(=O)[O-])c2ccc3ccccc3c21 | inactive
O=P(O)(O)OC(Cn1cncn1)(Cn1cncn1)c1ccc(F)cc1F | inactive
O=C1C(=O)c2ncccc2-c2cccnc21 | inactive
O=C(O)c1cc(N=Nc2ccc(O)c(C(=O)O)c2)ccc1O | inactive
NCCCC[C@H](N)C(=O)O | inactive
CCCOc1ccc2nc(NC(=O)OC)sc2c1 | inactive
O=C(Cc1cccs1)N[C@@H]1C(=O)N2C(C(=O)[O-])=C(C[n+]3ccccc3)CS[C@H]12 | inactive

SMILES | Potency
CC(=O)N[C@@H]([C@@H](O)[C@H](O)[C@H](O)CO)[C@@H](O)CC(=O)C(=O)O | inactive
CC1(C)S[C@@H]2[C@H](NC(=O)[C@H](NC(=O)N3CCN(S(C)(=O)=O)C3=O)c3ccccc3)C(=O)N2[C@H]1C(=O)O | inactive
CC(C)c1nc(N(C)S(C)(=O)=O)nc(-c2ccc(F)cc2)c1/C=C/C(O)CC(O)CC(=O)O (stereo not given) | inactive
CC(=O)O[C@H]1C(=O)[C@@]2(C)[C@H]([C@H](OC(=O)c3ccccc3)[C@]3(O)C[C@H](OC(=O)[C@H](O)[C@@H](NC(=O)c4ccccc4)c4ccccc4)C(C)=C1C3(C)C)[C@]1(OC(C)=O)CO[C@@H]1C[C@@H]2O | inactive
CCCCCCCCCCCCCCCCCCOP(=O)([O-])OC1CC[N+](C)(C)CC1 | inactive
CC1CCC(NC(=O)N(CCCl)N=O)CC1 (stereo not given) | inactive
CCOC(=O)c1c[nH]c2cc(OCC(C)C)c(OCC(C)C)cc2c1=O | inactive
O=S(=O)(O)c1cc(O)c2c(N=Nc3ccc(Nc4ccccc4)c4c(S(=O)(=O)O)cccc34)cc(S(=O)(=O)O)cc2c1 | inactive
OCCO[C@@H]1[C@@H](O)[C@H](O)[C@@H](CO)O[C@@H]1O | 13.4 µM [inconclusive] (active)
CS(=O)(=O)NC(=O)CCC/C=C\C[C@H]1C(=O)C[C@@H](O)[C@@H]1/C=C/[C@H](O)COc1ccccc1 | inactive
C=CCNC1=C2C[C@@H](C)C[C@H](OC)[C@H](O)[C@@H](C)/C=C(\C)[C@H](OC(N)=O)[C@@H](OC)/C=C\C=C(/C)C(=O)NC(=CC1=O)C2=O | inactive
CCC(CN)CC(C)CCNCC(O)CNCC(C)CC(CC)CN (stereo not given) | inactive
CCOC(=O)[C@H](CCc1ccccc1)N[C@H]1CCCN2CCC[C@@H](C(=O)O)N2C1=O | inactive
CN[C@@H]1[C@@H](O)[C@@H](O[C@@H]2[C@@H](O)[C@H](OC3OC(CN)=CCC3N)[C@@H](N)C[C@H]2N)OC[C@]1(C)O (stereo not given in full) | inactive
CC(/C=C/C=C(\C)C(=O)O[C@@H]1O[C@H](CO[C@@H]2O[C@H](CO)[C@@H](O)[C@H](O)[C@H]2O)[C@@H](O)[C@H](O)[C@H]1O)=C\C=C\C=C(C)\C=C\C=C(/C)C(=O)O[C@@H]1O[C@H](CO[C@@H]2O[C@H](CO)[C@@H](O)[C@H](O)[C@H]2O)[C@@H](O)[C@H](O)[C@H]1O | inactive
CC(=O)O[C@H]1CC[C@@]2(C)C(=CC[C@@H]3[C@@H]2CC[C@]2(C)C(c4cccnc4)=CC[C@@H]32)C1 | inactive
O=P(O)(O)C(Sc1ccc(Cl)cc1)P(=O)(O)O | inactive
CCCCCCCCCCCCCCCCCCCCCC(=O)Nc1ccn([C@@H]2O[C@H](CO)[C@@H](O)[C@@H]2O)c(=O)n1 | inactive
N#Cc1ccc2c(c1)N(CCCN1CCC(O)CC1)c1ccccc1S2 | inactive
O=C1/C(=C\c2cccs2)CCC/C1=C\c1cccs1 | inactive
